Most compounds without a hit are left out; they make up all but 9.2% or so of the library.
SMN2 splice up: qHTS Assay for Enhancers of SMN2 Splice Variant Expression; HEK293 SMN2-luciferase splicing reporter, luminescence, 30-36 h; Potency, µM (doses to about 46.1 µM), for inactives: at the highest dose activity change, positive = activation, actives largely listed as activators; 210,000 tested, 2.8% active; note: % of control where 0% means no effect; nearly all actives have a fitted effect of over 55% in size
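HEK293 cells carry an SMN2 […]–luciferase reporter in which exon 7 inclusion puts luciferase in frame. Cells were plated 10-12 h before compound addition, then incubated 30-36 h at 37C. ONE-Glo luminescence was read; sodium butyrate at 4.5 mM final served as control.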
ELG1 genotox: qHTS screen for small molecules that induce genotoxicity in human embryonic kidney (HEK293T) cells expressing luciferase-tagged ELG1 | HEK293T ELG1-luciferase reporter, luminescence, 16 h | Potency, µM (top dose mostly 46 µM), for the others: at the top dose activity change, positive = activation, hits mostly activators | 330,000 tested, 1.3% active; note: % of control where 0% means no effect; nearly all actives have a fitted effect of over 60% in size
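DMSO vehicle served as control against compound-treated ELG1-luciferase HEK293T cells; exposure lasted 16 hr at 37 °C and 5% CO2, followed by ONE-Glo luminescence detection after 30 min.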
ELG1 repair inh: qHTS screen for small molecules that inhibit ELG1-dependent DNA repair in human embryonic kidney (HEK293T) cells expressing luciferase-tagged ELG1. AID 504467, 2011. HEK293T ELG1-luciferase reporter, luminescence, 16 h; DNA damage induced by 5-fluorouridine. Potency, µM (titrated, usually from 46.1 µM), for inactives: at the highest dose activity change, negative = inhibition, most hits filed as inhibitors. 330,000 tested, 2.3% active; note: % is set by controls: 0 for no effect and ±100 for the full control effect; nearly all actives have a fitted effect of over 55% in size
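DMSO vehicle served as the neutral condition. Each well held 2,000 cells given 5-fluorouridine plus compound; after 16 hr at 37 °C/5% CO2, ONE-Glo was added and luciferase measured 30 min later.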
NPC1 prom act: qHTS Assay for NPC1 Promoter Activators; 320,000 tested, 2.4% active; AID 485313, 2010; Huh7 NPC1 promoter luciferase reporter, 24 h; Potency, µM (highest dose often 9.22 µM), for the others: at the top dose activation, actives largely listed as activators; note: % of control where 0% means no effect; nearly all actives have a fitted effect of over 60% in size
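Stable NPC1-promoter luciferase Huh7 line; cpd (DMSO) 24 h, 37 °C, 5% CO2; Amplite luciferase reagent 10 min RT; luminescence readout. qHTS format.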
FLuc modulator: qHTS profiling assay for firefly luciferase inhibitor/activator using purifed enzyme and Km concentrations of substrates (counterscreen for miR-21 project). Luciferin 4-monooxygenase (Photinus pyralis), P08659. 360,000 tested, 6.9% active. Potency, µM (titrated, usually from 57.5 µM), for inactives: at the highest dose activity change, negative = inhibition, hits mostly inhibitors. purified FLuc, Km substrates, luminescence inhibition;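 note: plate controls were vehicle for no effect and reference inhibitor for full effect; nearly all actives have a fitted effect of over 55% in size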
Target sequence (P08659 whole entry, looked up): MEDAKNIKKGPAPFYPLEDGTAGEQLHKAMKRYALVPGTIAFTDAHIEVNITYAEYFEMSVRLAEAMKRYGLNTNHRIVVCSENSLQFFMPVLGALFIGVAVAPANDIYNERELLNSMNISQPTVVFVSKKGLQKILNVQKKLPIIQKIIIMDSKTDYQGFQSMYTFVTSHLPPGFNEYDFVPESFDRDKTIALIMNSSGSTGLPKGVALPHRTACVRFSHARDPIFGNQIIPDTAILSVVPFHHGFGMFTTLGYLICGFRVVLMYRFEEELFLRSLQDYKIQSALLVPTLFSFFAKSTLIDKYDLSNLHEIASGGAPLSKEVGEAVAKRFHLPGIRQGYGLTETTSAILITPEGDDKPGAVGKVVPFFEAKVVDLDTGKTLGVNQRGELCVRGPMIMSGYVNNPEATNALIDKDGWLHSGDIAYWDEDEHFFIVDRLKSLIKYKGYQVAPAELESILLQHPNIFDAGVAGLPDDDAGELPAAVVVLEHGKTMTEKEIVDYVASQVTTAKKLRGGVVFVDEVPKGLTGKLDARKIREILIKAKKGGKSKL
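Purified P. pyralis luciferase (10nM final) with 10uM D-luciferin and 10uM ATP (Km levels) in 50mM Tris acetate pH 7.5, 10mM Mg acetate, 0.01% Tween-20, 0.05% BSA; qHTS 6-point titration, ~60 µM downward; luminescence read.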
Rab9 prom act: qHTS Assay for Rab9 Promoter Activators; Huh7 Rab9 promoter-luciferase reporter, luminescence, 24 h; Potency, µM (doses to about 9.22 µM), without a hit: at the highest dose activation, negative = inhibition, most hits filed as activators; 320,000 tested, 2.8% active; note: % of control where 0% means no effect; nearly all actives have a fitted effect of over 60% in size
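Luminescence from Amplite-detected luciferase (10 minutes, ambient) reports Rab9 promoter activation. Before that, stable Rab9-luciferase Huh7 cells (1500/well, reduced-serum OP-MEM I plus 10% FBS) were exposed to compound for 24 hours at 37C.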
Active calls of the source: *; [ ] = remark or other dose. Calls come from the whole dose curve; as a rule, active = well fitted curve in the direction sought with a large enough effect; inconclusive = small, poorly fitted or top-dose-only effect, or another doubt; inactive = no such curve, though single readings can be large; an effect the other way counts as inactive or inconclusive. Potency is the fitted concentration of half-maximal effect.

How did Cn1c(SCc2ccccc2F)nc2cccnc21 do in these assays?
SMN2 splice up: 12.6µM*; ELG1 genotox: inconclusive; ELG1 repair inh: inconclusive; NPC1 prom act: 1.41µM*; FLuc modulator: 9.53µM*; Rab9 prom act: 2.24µM*

How did Cc1ccc(-c2cc(C(=O)Nc3ccc(S(=O)(=O)Nc4onc(C)c4C)cc3)c3ccccc3n2)cc1 do in these assays?
SMN2 splice up: 27.2%; ELG1 genotox: 0.7%; ELG1 repair inh: -9.9%; NPC1 prom act: -1.8%; FLuc modulator: 13.5µM*; Rab9 prom act: 3.7%

How did Cc1sc(NC(=O)c2ccco2)c(C(c2cccnc2)N2CCN(CCO)CC2)c1C (stereo unspecified) do in these assays?
SMN2 splice up: 7.7%; ELG1 genotox: -3.0%; ELG1 repair inh: -2.1%; NPC1 prom act: -0.4%; FLuc modulator: -9.1%; Rab9 prom act: 1.7%

What do the screens show for `COC(=O)c1ccc(C(/C=C/[C@@H](C)C(=O)NCc2cc(C)n(C)n2)NC(=O)OCc2ccccc2)cc1` (stereo partly specified)?
SMN2 splice up: 10.9%

How did COc1ccc(O)c(/C=N/N2CCCCC2)c1 do in these assays?
ELG1 genotox: inconclusive; ELG1 repair inh: inconclusive; NPC1 prom act: 3.16µM*; FLuc modulator: 9.53µM*; Rab9 prom act: 2µM*

Results for CCCc1noc(-c2ccc(-c3ccccc3)cc2)n1 ?
SMN2 splice up: inconclusive; ELG1 genotox: inconclusive; ELG1 repair inh: inconclusive; NPC1 prom act: 1.58µM*; FLuc modulator: 1.51µM*; Rab9 prom act: 1.58µM*

Results for Cc1cccc(NC(=O)CSc2nnc(NC(=O)c3ccco3)s2)c1 ?
SMN2 splice up: 21.7%; ELG1 genotox: -5.4%; ELG1 repair inh: inconclusive; NPC1 prom act: 0.3%; FLuc modulator: 13.5µM*; Rab9 prom act: 18.1%

How did COc1ccc(/C=C/C(=O)NCCSCc2ccco2)cc1 do in these assays?
SMN2 splice up: 6.6%; ELG1 genotox: 2.8%; ELG1 repair inh: inconclusive; NPC1 prom act: -1.2%; FLuc modulator: 16.9µM*; Rab9 prom act: -0.8%

How did COc1ccc(-n2ncc3c(N4CCN(c5cccc(C)c5C)CC4)ncnc32)cc1 do in these assays?
ELG1 genotox: 1.5%; ELG1 repair inh: 12.8%; NPC1 prom act: -9.9%; FLuc modulator: -0.1%; Rab9 prom act: -1.1%

What do the screens show for `CCOC(=O)C1CCCN(c2ncnc3c2cnn3-c2cccc(C)c2)C1` (stereo unspecified)?
SMN2 splice up: 17.4%; ELG1 genotox: inconclusive; ELG1 repair inh: inconclusive; NPC1 prom act: 23.9%; FLuc modulator: 23.9µM*; Rab9 prom act: 28.1%

Results for COc1ccc(NC(=O)/C=C2\SC(=O)NC2=O)cc1 ?
SMN2 splice up: 23.0%; ELG1 genotox: 12.0%; ELG1 repair inh: 0.0%; NPC1 prom act: 5.8%; FLuc modulator: 12µM*; Rab9 prom act: -1.3%

How did O=C(NN1CCOCC1)c1cn(-c2ccccc2)nc1-c1cccs1 do in these assays?
ELG1 genotox: 1.0%; ELG1 repair inh: inconclusive; NPC1 prom act: 0.5%; FLuc modulator: 21.3µM*; Rab9 prom act: 1.1%

What do the screens show for `COc1ccc(/C=C/C(=O)c2ccc(C(=O)/C=C/c3ccc(OC)c(OC)c3)cc2)cc1OC`?
ELG1 genotox: 3.1%; ELG1 repair inh: inconclusive; NPC1 prom act: -5.8%; FLuc modulator: 2.5%; Rab9 prom act: -4.5%

What do the screens show for `FC(F)(F)c1cccc(-c2nc(-c3ccncc3)no2)c1`?
ELG1 genotox: 18.3%; ELG1 repair inh: inconclusive; NPC1 prom act: inconclusive; FLuc modulator: 15.1µM*; Rab9 prom act: inconclusive

How did COc1ccccc1CNC(=O)C(C)n1c(=O)cc(-c2ccccc2)c2c(C)nn(C)c21 (stereo unspecified) do in these assays?
FLuc modulator: -17.4%

Results for COc1ccc(/C(O)=C/c2nc3ccccc3n(-c3ccccc3)c2=O)cc1 ?
SMN2 splice up: -26.3%; ELG1 genotox: 20.5%; ELG1 repair inh: 17.3%; NPC1 prom act: -2.5%; FLuc modulator: 7.57µM*; Rab9 prom act: 25.8%

What do the screens show for `CCN(CC)C(=S)SCC(=O)c1c(C)[nH]c2ccccc12`?
SMN2 splice up: inconclusive; ELG1 genotox: 1.7%; ELG1 repair inh: -5.7%; NPC1 prom act: 0.4%; FLuc modulator: inconclusive; Rab9 prom act: 2.8%

What do the screens show for `COCCN(C(=O)c1ccccc1OC)c1nnc(C)s1`?
SMN2 splice up: -10.0%; ELG1 genotox: -0.7%; ELG1 repair inh: inconclusive; NPC1 prom act: -1.5%; FLuc modulator: -1.2%; Rab9 prom act: -4.3%

Results for O=c1[nH][nH]c2cc(=O)n(-c3ccc(Cl)cc3)nc12 ?
SMN2 splice up: 1.5%; ELG1 genotox: -4.2%; ELG1 repair inh: -3.4%; NPC1 prom act: -3.1%; FLuc modulator: inconclusive; Rab9 prom act: 3.0%

How did COc1ccc(NC(=O)c2csc(Cc3ccccc3)n2)cc1 do in these assays?
SMN2 splice up: -15.3%; ELG1 genotox: inconclusive; ELG1 repair inh: inconclusive; NPC1 prom act: 25.7%; FLuc modulator: 6.75µM*; Rab9 prom act: inconclusive

Results for CCC(=O)N1CCc2cc(OC)c(OC)cc2C1COc1ccccc1OC (stereo unspecified) ?
SMN2 splice up: 20.1%; ELG1 genotox: 11.4%; ELG1 repair inh: inconclusive; NPC1 prom act: -7.9%; FLuc modulator: -2.7%; Rab9 prom act: 2.7%

What do the screens show for `Cc1ccc(C(=O)Nc2cccc(N(C)S(C)(=O)=O)c2)cc1S(=O)(=O)Nc1ccccc1`?
SMN2 splice up: -2.6%; ELG1 genotox: -9.2%; ELG1 repair inh: inconclusive; NPC1 prom act: 2.5%; FLuc modulator: -3.4%; Rab9 prom act: -2.8%

What do the screens show for `COc1cc(-c2noc(CCC(=O)NC3CCCCC3)n2)cc(OC)c1OC`?
ELG1 genotox: 1.9%; ELG1 repair inh: -1.6%; NPC1 prom act: -0.2%; FLuc modulator: 0.2%; Rab9 prom act: 0.0%

What do the screens show for `CCc1ccc(C(C(=O)NCc2ccccc2)N(C(=O)c2csnn2)C2CC2)cc1` (stereo unspecified)?
ELG1 genotox: -6.0%; ELG1 repair inh: 0.3%; NPC1 prom act: 24.5%; FLuc modulator: -1.2%; Rab9 prom act: 2.3%

What do the screens show for `Cc1ccc(C)c(S(=O)(=O)Nc2ccccc2C(=O)Nc2cc(C)on2)c1`?
SMN2 splice up: -21.9%; ELG1 genotox: -6.6%; ELG1 repair inh: 25.9µM*; NPC1 prom act: -4.8%; FLuc modulator: -2.2%; Rab9 prom act: 2.8%

How did CCC(=O)N1CCn2c1nc1ccccc12 do in these assays?
SMN2 splice up: 23.4%; ELG1 genotox: 6.3%; ELG1 repair inh: -1.1%; NPC1 prom act: -1.9%; FLuc modulator: 0.6%; Rab9 prom act: 3.1%
